# Shown are actives, neighbours in structure and some others; about 18% of the full set was active somewhere.
# DT40 TDP1 no CPT: qHTS for Inhibitors of human tyrosyl-DNA phosphodiesterase 1 (TDP1): qHTS in cells in absence of CPT. DT40 Tdp1-/- hTDP1 cells, no CPT, ATP luminescence, 48 h. Potency, µM (highest dose often 46.2 µM), for inactives: top-dose activity change, negative = growth inhibition, hits mostly inhibitors. 420,000 tested, 15% active. AID 686978, 2013; further: potency means the concentration at half of the fitted maximal effect; nearly all actives have a fitted effect of over 55% in size
#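 No-CPT arm: Tdp1-/-;hTDP1 DT40 cells (400/well) plus compounds, incubated ≥48 hr at 37 °C. Readout CellTiter-Glo luminescence.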
# VP16 counter: counter-screen for ROR gamma inhibitors: Gal4-VP16 reporter; 310,000 tested, 3.5% active; Drosophila S2 Gal4-VP16 UAS-luciferase, luminescence, 20 h; Potency, µM (highest dose often 53.6 µM), for inactives: at the highest dose activity, negative = inhibition, hits mostly inhibitors;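 further: Gal4-VP16 expression switched on by copper sulfate through the metallothionein promoter; potency means the concentration at half of the fitted maximal effect; nearly all actives have a fitted effect of over 50% in size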
# TDP1 cell CPT: DT40-hTDP1 cell growth loss with CPT; Potency, µM (titrated, usually from 46.2 µM), without a hit: top-dose activity change, negative = growth inhibition, hits mostly inhibitors; chicken DT40 Tdp1-/-;hTDP1 cells + 20 nM CPT, ATP luminescence, 48 h; 420,000 tested, 12% active; further: potency means the concentration at half of the fitted maximal effect; nearly all actives have a fitted effect of over 55% in size
#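 Chicken DT40 Tdp1-/- cells stably complemented with human TDP1 were seeded at 400 cells/well in medium containing 20 nM camptothecin, exposed to pin-transferred compounds, and grown at 37 °C for at least 48 hr. Viability was read as ATP luminescence.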
# IL1B secr inh: inflammasome signaling inhibition, IL-1 beta readout | 360,000 tested, 4.7% active | activity change, % at 57.5 µM | THP-1 LPS/ATP IL-1B secretion, AlphaLISA, 16 h; hits give low values; in the data active means activity change below about -50%; inconclusive means mostly about -30% to -49%
#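 THP-1 cells pretreated 1 hr with compounds (up to 57.5 uM final), then stimulated with LPS (250 ng/mL final) plus ATP (1.25 mM final); secreted IL-1B measured by AlphaLISA after 16 hr, decreased signal indicating inhibition.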
# RORgamma inh: inhibitors of mouse ROR gamma transcriptional activity. P51450. Drosophila S2 Gal4-RORgamma UAS-luciferase reporter, 20 h. Potency, µM (doses to about 53.6 µM), for inactives: at the highest dose activity change, negative = inhibition, actives largely listed as inhibitors. 310,000 tested, 5.4% active. AID 2551; further: potency means the concentration at half of the fitted maximal effect; nearly all actives have a fitted effect of over 60% in size
# Target sequence (P51450 whole entry, looked up, the tested form may be a part): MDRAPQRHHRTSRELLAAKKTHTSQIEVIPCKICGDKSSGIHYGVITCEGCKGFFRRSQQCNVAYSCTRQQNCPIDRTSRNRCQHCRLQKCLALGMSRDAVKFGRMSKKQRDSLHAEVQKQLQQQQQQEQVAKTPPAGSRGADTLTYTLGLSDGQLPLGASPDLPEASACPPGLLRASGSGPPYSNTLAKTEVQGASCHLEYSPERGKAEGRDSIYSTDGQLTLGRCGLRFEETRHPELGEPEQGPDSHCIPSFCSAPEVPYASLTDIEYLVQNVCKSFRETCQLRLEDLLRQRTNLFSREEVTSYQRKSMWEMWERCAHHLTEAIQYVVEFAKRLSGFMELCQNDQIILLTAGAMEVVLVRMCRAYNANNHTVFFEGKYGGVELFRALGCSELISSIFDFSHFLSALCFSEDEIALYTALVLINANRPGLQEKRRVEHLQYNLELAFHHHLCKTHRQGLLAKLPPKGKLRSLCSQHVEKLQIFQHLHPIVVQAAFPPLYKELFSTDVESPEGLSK
#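 Stable Schneider cell line, Gal4 DNA-binding domain fused to ROR gamma, UAS-luciferase. Cmpd 1 hr RT → CuSO4 700 uM final → 20 hr RT → luciferase reagent 10 min → luminescence.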
# LDHA block: blocks human lactate dehydrogenase A; P00338; AID 1347041; activity change, % (values are at about 110 or 230 µM); 480,000 tested, 0.15% active; purified LDHA, NADH/diaphorase-resazurin fluorescence; hits give low values; in the data active means activity change below about -30%; inconclusive means mostly about -25% to -30%;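 further: plate controls were DMSO wells for no effect and wells without enzyme for full effect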
#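 LDH5 2 nM; NADH 0.06 mM, pyruvate 0.2 mM; 200 mM Tris pH 7.4, EDTA, Tween-20; 5 min RT. Detection: diaphorase 0.133 mg/mL + resazurin 37 µM, fluorescence ex540/em590 at 0 and 20 min; normalized to enzyme-free and DMSO wells.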
# * marks the source's active call; other numbers are inactive results; i = inactive; u = inconclusive; x = no result given; [ ] = another dose, or the depositor's remark. Unless noted, the call rests on the fitted dose curve; in most records, active means well fitted curve in the direction sought with a large enough effect; inconclusive means small, poorly fitted or top-dose-only effect, or another doubt; inactive means no such curve, though single readings can be large; an effect the other way counts as inactive or inconclusive. Unless noted, on the % scale 0 is the no-effect control and ±100 the full control effect.
SMILES,DT40 TDP1 no CPT,VP16 counter,TDP1 cell CPT,IL1B secr inh,RORgamma inh,LDHA block
CCN1CCN(Cc2nc3c(c(=O)n(C)c(=O)n3C)n2CCCc2ccccc2)CC1,x,4%,x,x,-3%,x
O=C(NCCC1=CCCCC1)c1cccc(S(=O)(=O)N2CCCCC2)c1,23µM*,x,u,0,x,-1
CCCC1NC(=O)N(Cc2ncc(-c3ccc(Cl)cc3)o2)C1=O (stereo unspecified),x,x,x,x,x,-18
CC(=O)c1cn(CCOc2ccccc2F)c2ccccc12,x,x,x,x,x,5
CN(C)c1ccc(NS(=O)(=O)c2ccc(Cl)cc2)cc1,u,-17%,18µM*,-1,34%,4
O=C(CC1C(=O)NCCN1Cc1ccc(-c2ccccc2)cc1)NC1CCC1 (stereo unspecified),15µM*,6%,-28%,-21,2%,6
CN(C(=O)CN1C(=O)S/C(=C\c2cccc(Cl)c2)C1=O)C1CCS(=O)(=O)C1 (stereo unspecified),u,-5%,u,-20,5%,-16
CN(CC(=O)Nc1ccc(OC(F)(F)F)cc1)C1CCCCC1,-11%,3%,u,u,-15%,-10
Cc1ccc2c(c1)-c1nc(-c3ccc4c(c3)NC(=O)CO4)cc(-c3ccc(F)cc3)c1CO2,4.6µM*,x,5.8µM*,x,x,-4
CC(C)(C)OC(=O)NCCCCCNC(=O)c1nc[nH]c1C(=O)NCCCCCNC(=O)OC(C)(C)C,10µM*,x,12µM*,19,x,-4
Cc1ccc(C(=O)COC(=O)CCc2c[nH]c3ccccc23)c(C)c1,x,x,x,x,x,-5
FC(F)(F)c1cc(CCN2CCNC[C@@H]2CC2CCCCC2)cc(C(F)(F)F)c1,u,x,23µM*,-101*,x,8
Cc1cccc(Oc2ccc(Cl)cc2NC(=O)c2nn(C)c(=O)c3ccccc23)c1,x,x,x,x,x,-2
O=C(NCCc1ccccc1)c1cc2cc(F)ccc2[nH]1,x,x,x,x,x,-6
Cc1nc2ccccn2c1-c1csc(Nc2ccc(C(=O)O)cc2)n1,3.7µM*,1%,2.9µM*,95,6%,-1
Cc1ccc(NC(=O)CSCc2cc(=O)n3oc(C)cc3n2)cc1,x,x,x,x,x,0
COc1ccc(Br)cc1CNC(=O)CCSCc1ccc(Cl)cc1,26µM*,x,u,x,x,2
Cn1c(=O)c2c(nc(Nc3ccc(Cl)c(Cl)c3)n2CC(=O)O)n(C)c1=O,x,x,x,x,x,-7
COC(=O)c1ccc(COC(=O)c2[nH]c(C)c(C(C)=O)c2C)o1,2.9µM*,7.9µM*,10µM*,39,u,-5
CN(C)c1oc(-c2ccco2)nc1S(=O)(=O)c1ccc(F)cc1,x,x,x,x,x,-1
CC(=O)c1ccc(OCc2cc(C(=O)N(C)CC3COc4ccccc4O3)no2)cc1 (stereo unspecified),13µM*,x,10µM*,-26,x,-2
N#Cc1c2n(c(=O)n(CCOc3cccc(F)c3)c1=O)CCC2,x,x,x,x,x,1
CCOC(=O)N1CCN(C(=O)[C@H](C)NC(=O)c2cc3c(OC)cc(OC)cc3n2C)CC1,x,x,x,x,x,11
C[C@@H]1NS(=O)(=O)[C@H]2C[C@@H]3C=C[C@]2(O3)[C@H]1OC(=O)c1ccc(C(C)(C)C)cc1,16µM*,x,23µM*,0,x,-5
COc1ccc(Cl)cc1NC(=O)CN(C)C(=O)c1ccc(-n2nc(C)cc2C)cc1,15µM*,x,18µM*,-26,x,-3
SMILES,DT40 TDP1 no CPT,VP16 counter,TDP1 cell CPT,IL1B secr inh,RORgamma inh,LDHA block
CCn1nccc1C(=O)Nc1cc(Cl)ccc1Cl,-6%,x,-2%,-55*,8%[0.365 µM],0
Cc1c(Cl)cccc1Nc1nc2ccc(C(=O)c3ccccc3)cc2n2cnnc12,23µM*,x,u,x,x,2
O=C1C=CC(=O)N1CCCCCCCCCCN1C(=O)C=CC1=O,1.3µM*,x,0.58µM*,-87*,x,-3
N#C/C(=C/c1cccc2c1OCCCO2)c1nc(-c2ccccn2)cs1,x,x,x,x,x,3
CC1(C)Cc2c(sc3c2c(=O)n(CCCO)c(=O)n3CCc2ccccc2)CO1,x,x,x,x,x,6
C=CC(=O)N1c2ccccc2Sc2ccc(NC(=O)OCC)cc21,29µM*,x,u,-112*,x,-5
Cc1nn(-c2ccccc2)c(N)c1-c1ccccc1,11%,u,3%,-3,1%,-2
COc1ccc2nc(C)cc(SCC(=O)NNC(=O)COc3ccc(C)cc3)c2c1,7%,-21%,-1%,0,-17%,0
CC(NC(=O)CNC(=O)C1CCC(CNS(=O)(=O)c2ccc(Cl)cc2)CC1)c1ccccc1 (stereo unspecified),x,x,x,x,x,-1
CCOc1ccc(NC(=O)c2ncoc2-c2cccc(Cl)c2)cc1,x,x,x,x,x,-2
CCn1nc(C)c2c(-c3ccccc3)cc(=O)n(C(C)C(=O)NCCC(C)C)c21 (stereo unspecified),u,x,18µM*,x,x,3
COc1cc2c(NC3CCN(C)CC3)nc(N3CCCN(C)CC3)nc2cc1OCCCCCN,-17%,x,u,x,x,7
O=c1oc2ccccc2c(NCc2ccc(Cl)cc2)c1[N+](=O)[O-],-4%,0%,-3%,-26,31%,-2
COC1=CC(=O)C=C(OC)C1=O,0.82µM*,4.5µM*,0.65µM*,-107*,2.8µM*,18
CCN(CC)CCNC(=O)c1sc2ncccc2c1-n1c(C)ccc1C,x,x,x,x,x,-4
Oc1c(Cl)cc(Cl)cc1/C=N/c1nccs1,u,u,26µM*,-13,13µM*,3
OCCN1CCN(C(c2cccs2)c2ccc3cccnc3c2O)CC1 (stereo unspecified),x,11µM*,x,x,11µM*,x
COc1cccc(F)c1C(C[N+](=O)[O-])c1c(N)n(C)c(=O)n(C)c1=O (stereo unspecified),2.3µM*,11µM*,4.6µM*,-100*,7.1µM*,-5
COc1ccc(NC(=O)c2c(C)oc3ccc(O)c(CN4CCCCCC4)c23)cc1,23µM*,x,21µM*,x,x,-1
CC(=O)Nc1ccc(NC(=O)c2ccc3ccn(C)c3c2)cc1,x,x,x,x,x,4
C=CCn1c(C)cc(C(=O)COC(=O)[C@@H](NC(=O)c2ccccc2Cl)C(C)C)c1C,u,13µM*,u,19,14µM*,-5
Cc1ccc2nc(N3CCN(C(=O)c4ccccc4F)CC3)c(C#N)cc2c1,u,x,u,-4,x,1
COc1ccccc1OCc1ccc(C(=O)c2ccccc2)cc1,u,5%,-15%,u,u,-1

# From PubChem BioAssay
